Bioassay records as filed in PubChem.
Shown are actives, neighbours in structure and some others; about 11% of the full set was active somewhere.
PNC inhibitor: inhibitors of perinucleolar compartment assembly. PC3M PTB-GFP, PNC prevalence imaging, 16 h; hits give low values. activity change (PNC), negative = inhibition, % at 10 µM. hit rate 3.1% among 140,000. AID 2417;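 active means readout at or below -70, meaning at least 70% loss of cells showing the perinucleolar compartment, a nuclear body marking cancer cells; inconclusive means readout between -30 and a set limit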;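 further: plate controls were DMSO wells for no effect and camptothecin positive control wells for full effect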
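PC3M cells stably expressing PTB-GFP, 750–1000 cells/well, treated 16 h at 37 °C with compound (23 nl of library stock), in duplicate. After paraformaldehyde fixation and Hoechst stain, imaged at 20x; PNC prevalence scored by image analysis.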
HPGD inh: inhibitors of human 15-hydroxyprostaglandin dehydrogenase (HPGD) | Potency, µM, for inactives: at the top dose activity change, negative = inhibition, hits mostly inhibitors | P15428 | hit rate 4.3% among 150,000 | purified HPGD, NADH fluorescence kinetic, PGE2 substrate; active means well fitted inhibition curve with a large enough effect, not every such curve was filed as active; inconclusive means small, poorly fitted or top-dose-only effect, or another doubt; inactive means no such curve, though single readings can be large or run the other way; further: potency means the concentration at half of the fitted maximal effect; on the % scale 0 is the no-effect control and ±100 the full control effect
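NADH formation kinetics: reaction with 30 uM PGE2 and 1 mM NAD+ (final), 20 nM enzyme, Tris-HCl pH 8 with Tween 20, after 15 min compound preincubation at room temperature. Fluorescence change, last versus first of five reads.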
HttQ103 aggreg: inhibitors of mutant huntingtin aggregate formation in PC12 cells; AID 1688; Potency, µM (highest dose often 46.1 µM), without a hit: at the top dose activity change, negative = inhibition, most hits filed as inhibitors; PC12 HttQ103-GFP aggregates, Acumen cytometry, 40 h; hit rate 1.1% among 220,000; further: potency means the concentration at half of the fitted maximal effect; on the % scale 0 is the no-effect control and ±100 the full control effect; nearly all actives have a fitted effect of over 60% in size
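PC12/HTTQ103-GFP, ecdysone-inducible; teb 100 nM; cpd qHTS titration; GFP aggregates read on laser cytometer, Ex 488/Em 500-530 nm.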
CBFb RUNX1 block: inhibitors of human CBF-beta and RUNX1 interaction. Q01196+Q13951. AlphaScreen CBFb-His/RUNX1-biotin binding, biochemical. Potency, µM (titrated, usually from 59.8 µM), inactives show at the highest dose activity, negative = inhibition, usual class: inhibitors. 230,000 tested, under 10 active; further: % of control where 0% means no effect
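Bead-based AlphaScreen assay; binding partners His-tagged CBF-beta and biotinylated RUNX1 at 30 nM each. Compound exposure 15 min after a 20-min protein preincubation; bead step 90 min; all steps at room temperature.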
ALDH1A1 block: inhibitors of human aldehyde dehydrogenase 1A1. P00352. Purified ALDH1A1, NADH fluorescence, propionaldehyde substrate. Potency, µM (top dose mostly 75.3 µM), for inactives: at the highest dose activity, negative = inhibition, usual class: inhibitors. hit rate 7.3% among 220,000. AID 1030; active means well fitted inhibition curve with a large enough effect, not every such curve was filed as active; inconclusive means small, poorly fitted or top-dose-only effect, or another doubt; inactive means no such curve, though single readings can be large or run the other way;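 further: potency means the concentration at half of the fitted maximal effect; plate controls were no enzyme wells and a reference inhibitor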
Target sequence (P00352 whole entry, looked up): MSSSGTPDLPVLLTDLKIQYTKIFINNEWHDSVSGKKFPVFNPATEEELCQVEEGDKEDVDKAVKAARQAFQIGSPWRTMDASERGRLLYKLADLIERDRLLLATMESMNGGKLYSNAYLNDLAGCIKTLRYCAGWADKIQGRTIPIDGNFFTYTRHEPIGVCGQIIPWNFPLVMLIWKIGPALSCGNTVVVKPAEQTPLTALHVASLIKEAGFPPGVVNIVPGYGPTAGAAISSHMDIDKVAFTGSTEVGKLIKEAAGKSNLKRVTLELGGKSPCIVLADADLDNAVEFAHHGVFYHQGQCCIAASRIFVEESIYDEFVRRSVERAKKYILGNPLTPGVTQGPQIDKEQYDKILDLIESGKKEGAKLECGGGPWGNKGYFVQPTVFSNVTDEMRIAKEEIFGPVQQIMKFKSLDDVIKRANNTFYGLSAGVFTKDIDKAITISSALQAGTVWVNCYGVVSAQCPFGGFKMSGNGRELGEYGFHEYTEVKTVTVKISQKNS
HTT cytoprotect: cytoprotection in Huntington HTT-Q103 PC12 cell model. Potency, µM (top dose mostly 56.4 µM), without a hit: cytoprotection (ATP increase), actives largely listed as activators. hit rate 0.14% among 230,000. PC12 HTT-Q103 induced, cytoprotection, ATP luminescence, 40 h. AID 1471; further: potency means the concentration at half of the fitted maximal effect; % of control where 0% means no effect; nearly all actives have a fitted effect of over 45% in size
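Stable PC12 Q103-GFP cells in serum-supplemented, phenol red-free DMEM; induction by tebufenozide at 100 nM final; compound dose series; cell viability quantified luminescently from ATP.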
Active calls of the source: *; ? = inconclusive; / = no result shown; ! = a repeat was not active; [ ] = dose if it differs, or a comment. Unless noted, the call rests on the fitted dose curve; in most records, active means well fitted curve in the direction sought with a large enough effect; inconclusive means small, poorly fitted or top-dose-only effect, or another doubt; inactive means no such curve, though single readings can be large; an effect the other way counts as inactive or inconclusive.

SMILES	PNC inhibitor	HPGD inh	HttQ103 aggreg	CBFb RUNX1 block	ALDH1A1 block	HTT cytoprotect
COCCCn1c(SCC(=O)NC2CCCC2)nnc1-c1ccco1	-107*	-14%	-4%	-2%	13µM*	10%
Cc1noc(C)c1C(=O)OCC(=O)c1cc(C)n(Cc2ccccc2Cl)c1C	-1	-11%	?	0%	-3%	-22%[10 µM]
Fc1ccc(NC(=S)NCc2cccs2)cc1	-3	18µM*	-9%	5%	-9%	20%[10 µM]
CCC/C=C(\CCC)C(NP(=O)(c1ccccc1)c1ccccc1)c1ccc(C(F)(F)F)cc1 (configuration not stated)	/	-27%	/	-7%	-9%	-49%
N#CC1=C(N)SC(N)=C(C#N)C1c1cccc(Oc2ccccc2)c1	?	22µM*	?	-10%	10µM*	-5%
FC(F)(F)c1cc(-c2ccco2)nc(NCc2ccco2)n1	-10	-5%	-4%	4%	-17%	19%[10 µM]
CCOC(=O)c1ccc(NS(=O)(=O)c2ccc3[nH]c(=O)[nH]c3c2)cc1	20	28µM*	8%	8%	16µM*	2%
Cc1c(C(=O)OC2CCCC2)[nH]c2c1C(=O)CC(c1ccco1)C2 (configuration not stated)	-108*	-8%	-12%	-1%	11µM*	-84%[10 µM]
CN1CCN(c2ncc3nc(-c4ccc(Cl)cc4)c(=O)n(Cc4cccs4)c3n2)CC1	/	/	/	/	-2%	?
COc1ccccc1NC(=O)c1cc2cc(Br)ccc2cc1O	/	/	-21%[9.22 µM]	-3%	/	-2%[10 µM]
CCOC(=O)c1sc(N(Cc2ccccc2)C(=O)COC(=O)c2ccc(O)cc2)nc1C	?	?	-2%	14%	14µM*	/
N#CC1=C(N)OC2=C(C(=O)CC(c3ccccc3)C2)C1c1ccc2c(c1)OCO2 (configuration not stated)	35	28µM*	1%	1%	11µM*	/
COc1ccc(/C=C/N(CCc2ccc(OC)c(OC)c2)C(C)=O)cc1	/	/	/	13%[13.1 µM]	?	-10%[10 µM]
O=[N+]([O-])c1ccc(CSCc2ccc(Cl)cc2)cc1	/	-10%	/	/	-2%[13.5 µM]	4%[10 µM]
CC(C)Oc1ccc(C(=O)N2CCCc3ccccc32)cc1	22	22µM*	-17%	4%	?	7%
N#C/C(=C1\CCCN1)c1ccc2ccccc2n1	23	-13%	5%	-5%	8%	-3%
COc1ccc2c(c1)c(C(=O)N1CCN(C)CC1)c(C)n2-c1ccccc1	0	?	16%	0%	14µM*	-23%[10 µM]
Cc1cc(Cc2cc(C)cc(C(C)(C)C)c2O)c(O)c(Cc2cc(C)cc(C(C)(C)C)c2O)c1	/	-4%	/	/	3%[13.5 µM]	18%[10 µM]
CCOC(=O)Nc1ccc(C(=O)/C=C/c2ccccc2)cc1	/	/	-8%[9.22 µM]	11%	/	-23%[10 µM]
CC(O)CN(C)CC/C=C1/c2ccccc2CSc2ccccc21 (configuration not stated)	58	-8%	8.9µM*	2%	3%	6%[10 µM]
Cc1sc(NC(=O)c2ccccc2)c(C(=O)c2ccccc2)c1C	8	3.5µM*	0%	-22%	5µM*	2%[10 µM]
O=C(N/N=C/c1ccccc1O)c1cccc(C(F)(F)F)c1	-94*	-23%	2.5µM*	-26%	6%	/
COc1ccc(-c2cc(C(=O)Nc3cc(C)nn3-c3ccccc3)no2)cc1OC	/	/	-5%	-2%	-2%	-40%
C(=N\Nc1nc(-c2ccccc2)cs1)/c1cccs1	17	?	5%	-4%	-17%	-5%[10 µM]
CCCN(CCC)C(=O)[C@@H](CCC(=O)O)NC(=O)c1ccccc1	/	-7%	-8%	-5%[21.7 µM]	19%[20.9 µM]	-1%[40.3 µM]
O=C(Nc1nc2c(F)cc(F)cc2s1)c1ccccn1	/	/	?	-19%	10µM*	-74%[10 µM]
